Active and inactive are the calls of the source. Unless noted, how the calls were made is not given here.

The nature of experiment [1]: anti-His antibody binders, primary screen, artefact control for SMM control protein annotation, biochemical, small-molecule microarray, 635 nm fluorescence (AID 1128).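 Further: score merges feature fluorescence with signal-to-noise for each printed compound spot.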 The settings on record: anti-His Alexa647 antibody binding, higher = more signal.
Experiment [2] concerns Human papillomavirus type 1a E7 protein (residues 1-88). The experiment can be described thus: HPV1a E7 small-molecule binders, primary screen, biochemical, small-molecule microarray, residues 1-88, 635 nm (AID 1129). The following applies: small-molecule microarray binding, fluorescence 635 nm; higher = more signal.
Experiment [3] addresses Focal adhesion kinase 1 (Homo sapiens) (UniProt Q05397). The experiment can be described thus: small-molecule microarray binders of FAK, primary screen, biochemical, 635/667 nm fluorescence, BSA, DTT (AID 1130).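 Further: composite of spot emission at 667 nm and signal to noise over triplicate slides.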 The settings on record: PTK2 binding, 635 nm fluorescence, higher = more signal.
Experiment [4] relates to Fibrinogen (Alexa647-labelled). The experiment can be described thus: fibrinogen binders on compound microarrays, profiling panel, artefact control for SMM control-protein annotation, biochemical, small-molecule microarray, 635/667 nm fluorescence (AID 1131).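 Further: z-score merges 667 nm fluorescence with per-spot signal-to-noise over triplicate slides.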 The settings on record: fibrinogen-A647 binding fluorescence, higher = more signal.
Experiment [5] addresses Follistatin (Homo sapiens) (UniProt P19883). Briefly: follistatin binders on small-molecule microarrays, primary screen, biochemical, small-molecule microarray, 635/667 nm fluorescence (AID 1132). The settings on record: FST binding, 635 nm fluorescence, higher = more signal.
In experiment [6] the target is Fibroblast growth factor 2 (Homo sapiens) (UniProt P09038). Briefly: FGF2 binders on small-molecule microarrays, primary screen, biochemical, small-molecule microarray, 635/667 nm fluorescence (AID 1133). The settings on record: small-molecule microarray binding, FGF2, fluorescence 635/667; higher = more signal.
Experiment [7] is described as follows: mitochondrial membrane potential change in A549 cells, profiling panel, cell-based, JC-1 fluorescence, basal, 24 h, 100 nL (AID 1138).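 Further: A549 lung adenocarcinoma cells under basal conditions with no added stimulus; test concentration not given here.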 The following applies: higher = more signal.
Experiment [8] deals with Lefty1. Briefly: Lefty1 binders on small-molecule microarrays, primary screen, biochemical, small-molecule microarray, 635/667 nm fluorescence (AID 1139). The settings on record: small-molecule microarray binding, fluorescence 635/667; higher = more signal.
For experiment [9], the system named is wheat germ agglutinin (Triticum aestivum), Alexa647-labelled. The experiment can be described thus: wheat germ agglutinin binders on compound microarrays, profiling panel, artefact control for SMM control-protein annotation, biochemical, small-molecule microarray, 635/667 nm fluorescence (AID 1140).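 Further: score merges 667 nm feature emission with signal to noise over triplicate slides.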 The following applies: WGA-A647 binding, 635 nm fluorescence, higher = more signal.

Experiment [10] concerns the target Luciferin 4-monooxygenase (Photinus pyralis) (UniProt P08659). The experiment can be described thus: firefly luciferase enzyme inhibitors, primary screen, biochemical, luminescence, purified enzyme, 2006 set (AID 1141).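 Further: cell-free assay with purified firefly luciferase at 100 ng per well in PBS; test concentration not given here.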 The settings on record: SteadyGlo luminescence, 30 min, higher = more signal, called active from +8 up or from −8 down.
The subject of experiment [11] is Wnt5a (protein binding on small-molecule microarray). Briefly: Wnt5a binders on small-molecule microarray, primary screen, biophysical, 635/667 nm fluorescence (AID 1142).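 Further: fluorescence read at 667 nm with signal to noise per printed feature.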 The settings on record: 635 nm fluorescence, higher = more signal.
Experiment [12] in a line: cell viability in Huh7 cells, primary screen, cytotoxicity control for HCV replication inhibitor project, CellTiter-Glo luminescence, basal, 48 h (AID 1143).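 Further: Huh7 hepatoma cells carrying a hepatitis C replication reporter with no stimulus; test concentration not given here.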 The following applies: Huh7 HCV replicon, higher = more signal, called active from +8 up or from −8 down. (In ATP-based viability assays light output follows the ATP content of the culture.)
A short description of experiment [13]: P. aeruginosa biofilm formation inhibitors, primary screen, PAO1 strain, BacTiter-Glo luminescence, LB-PBS (AID 1144). The settings on record: 12 h, higher = more signal.
Experiment [14] can be described thus: CREB reporter modulators without forskolin, primary screen, cell-based, PC12, CRE-LacZ reporter, unstimulated (AID 1145). The settings on record: no forskolin, luminescence, 4.5 h, higher = more signal, called active from +8 up or from −8 down.
Experiment [15] can be described thus: CREB reporter modulators under forskolin, primary screen, cell-based, PC12, CRE-LacZ reporter, forskolin-stimulated (AID 1146).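 Further: PC12 cells with 6xCRE LacZ reporter stimulated by forskolin 10 µM; beta-galactosidase reporter signal reflecting CREB driven transcription.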 The settings on record: luminescence, 4.5 h, higher = more signal, called active from +8 up or from −8 down.
Experiment [16] deals with Streptavidin (Streptomyces avidinii) (UniProt P22629). The experiment can be described thus: streptavidin binders on small-molecule microarray, primary screen, artefact control for SMM compound annotation, biophysical, 635/667 nm fluorescence (AID 1147).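 Further: signal reflects streptavidin binding to arrayed compounds as a control protein.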 The following applies: streptavidin binding, higher = more signal.
Experiment [17] in a line: small-molecule binders of probe aInhba, primary screen, biochemical, small-molecule microarray, 635/667 nm fluorescence (AID 1148).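 Further: score merges 667nm spot fluorescence with signal-to-noise for antibody binding to printed compounds.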 The following applies: higher = more signal.
Experiment [18] concerns the target Torsin-1A (Homo sapiens) (UniProt O14656). Briefly: torsin A binders from cell lysate, primary screen, small-molecule microarray, wild-type, 635/667 nm (AID 1149). The following applies: COS7 hTOR1A-WT lysate, 635 nm fluorescence, higher = more signal.
For experiment [19] the target is unchanged. The experiment can be described thus: small-molecule binders of mutant TOR1A in lysate, primary screen, cell lysate, small-molecule microarray, COS7 lysate, 635/667 nm fluorescence (AID 1150).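 Further: score pools 667 nm emission and signal to noise measuring lysate protein binding.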 The settings on record: COS7 hTOR1A mutant lysate, 635 nm fluorescence, higher = more signal.
The subject of experiment [20] is Sonic hedgehog protein (Shh). The experiment can be described thus: small-molecule binders of Shh protein, primary screen, biochemical, small-molecule microarray, 635/667 nm fluorescence (AID 1151).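 Further: Shh protein binding to compounds spotted on small-molecule microarray slides; score combines spot fluorescence intensity with signal-to-noise across triplicate slides.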 The settings on record: small-molecule microarray binding, 635 nm fluorescence; higher = more signal.

Streptavidin (Streptomyces avidinii), sequence (P22629 whole entry, looked up): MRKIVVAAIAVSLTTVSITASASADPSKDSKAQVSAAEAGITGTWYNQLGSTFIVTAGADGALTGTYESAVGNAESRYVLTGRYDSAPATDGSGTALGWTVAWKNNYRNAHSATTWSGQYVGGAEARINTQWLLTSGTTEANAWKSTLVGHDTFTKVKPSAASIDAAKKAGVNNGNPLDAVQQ
Torsin-1A (Homo sapiens), sequence (O14656 whole entry, looked up): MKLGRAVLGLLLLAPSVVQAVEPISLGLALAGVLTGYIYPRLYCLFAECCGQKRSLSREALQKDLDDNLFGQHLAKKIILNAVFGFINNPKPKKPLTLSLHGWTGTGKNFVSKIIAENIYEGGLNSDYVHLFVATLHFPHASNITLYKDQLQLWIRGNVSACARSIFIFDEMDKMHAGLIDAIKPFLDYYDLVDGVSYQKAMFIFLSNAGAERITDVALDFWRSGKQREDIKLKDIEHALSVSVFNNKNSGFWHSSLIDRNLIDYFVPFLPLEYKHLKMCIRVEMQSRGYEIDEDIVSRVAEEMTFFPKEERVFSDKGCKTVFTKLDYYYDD
Follistatin (Homo sapiens), sequence (P19883 whole entry, looked up): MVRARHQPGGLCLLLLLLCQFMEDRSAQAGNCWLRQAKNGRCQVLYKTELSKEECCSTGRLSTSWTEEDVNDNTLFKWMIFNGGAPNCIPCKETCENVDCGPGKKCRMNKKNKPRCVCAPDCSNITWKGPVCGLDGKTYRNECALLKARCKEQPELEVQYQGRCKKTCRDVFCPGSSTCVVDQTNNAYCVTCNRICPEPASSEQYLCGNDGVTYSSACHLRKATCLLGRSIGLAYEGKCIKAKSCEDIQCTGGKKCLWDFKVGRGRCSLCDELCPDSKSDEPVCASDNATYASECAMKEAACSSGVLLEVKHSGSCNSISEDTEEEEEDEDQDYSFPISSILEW
Focal adhesion kinase 1 (Homo sapiens), sequence (Q05397 whole entry, looked up): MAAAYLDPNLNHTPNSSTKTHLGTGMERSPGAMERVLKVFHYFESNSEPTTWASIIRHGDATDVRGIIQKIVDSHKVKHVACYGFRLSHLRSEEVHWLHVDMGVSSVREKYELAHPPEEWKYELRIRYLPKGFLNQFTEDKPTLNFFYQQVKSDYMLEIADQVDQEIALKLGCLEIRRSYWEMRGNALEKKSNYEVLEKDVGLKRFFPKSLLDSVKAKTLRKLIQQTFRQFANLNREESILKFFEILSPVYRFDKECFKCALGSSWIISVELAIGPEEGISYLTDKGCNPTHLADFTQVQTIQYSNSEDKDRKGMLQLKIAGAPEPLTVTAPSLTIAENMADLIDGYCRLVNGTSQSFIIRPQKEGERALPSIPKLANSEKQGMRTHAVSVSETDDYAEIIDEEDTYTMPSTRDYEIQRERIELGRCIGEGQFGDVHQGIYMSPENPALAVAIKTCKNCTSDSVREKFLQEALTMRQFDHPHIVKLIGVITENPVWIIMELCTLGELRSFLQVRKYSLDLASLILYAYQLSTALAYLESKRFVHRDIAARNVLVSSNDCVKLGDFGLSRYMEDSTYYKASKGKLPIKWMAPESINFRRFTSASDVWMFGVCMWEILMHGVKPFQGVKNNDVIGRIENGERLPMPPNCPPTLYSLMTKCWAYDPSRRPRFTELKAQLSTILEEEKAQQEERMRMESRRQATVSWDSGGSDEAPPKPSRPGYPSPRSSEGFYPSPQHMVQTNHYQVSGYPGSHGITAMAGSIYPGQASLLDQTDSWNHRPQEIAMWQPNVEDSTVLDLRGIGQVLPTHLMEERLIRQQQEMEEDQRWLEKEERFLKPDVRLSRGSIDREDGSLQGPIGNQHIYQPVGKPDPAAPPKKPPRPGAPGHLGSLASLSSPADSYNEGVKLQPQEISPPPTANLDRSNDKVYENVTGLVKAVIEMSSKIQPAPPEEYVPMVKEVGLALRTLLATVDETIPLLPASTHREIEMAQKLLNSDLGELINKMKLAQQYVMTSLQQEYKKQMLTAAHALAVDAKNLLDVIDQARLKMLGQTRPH
Luciferin 4-monooxygenase (Photinus pyralis), sequence (P08659 whole entry, looked up): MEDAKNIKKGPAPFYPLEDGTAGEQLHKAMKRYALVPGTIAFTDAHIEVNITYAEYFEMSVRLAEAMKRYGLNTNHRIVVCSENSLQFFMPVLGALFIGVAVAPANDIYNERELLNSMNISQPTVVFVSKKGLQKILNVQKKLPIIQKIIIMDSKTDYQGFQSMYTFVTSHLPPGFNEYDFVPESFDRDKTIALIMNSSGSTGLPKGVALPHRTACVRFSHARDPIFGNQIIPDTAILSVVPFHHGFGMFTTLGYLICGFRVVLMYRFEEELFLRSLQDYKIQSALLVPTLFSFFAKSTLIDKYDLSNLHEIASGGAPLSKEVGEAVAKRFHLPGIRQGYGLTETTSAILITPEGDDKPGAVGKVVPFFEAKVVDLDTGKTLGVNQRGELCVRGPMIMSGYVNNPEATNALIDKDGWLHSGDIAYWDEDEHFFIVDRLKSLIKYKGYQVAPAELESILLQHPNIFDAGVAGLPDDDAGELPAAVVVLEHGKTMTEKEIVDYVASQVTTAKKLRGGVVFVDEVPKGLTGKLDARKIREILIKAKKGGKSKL
Fibroblast growth factor 2 (Homo sapiens), sequence (P09038 whole entry, looked up): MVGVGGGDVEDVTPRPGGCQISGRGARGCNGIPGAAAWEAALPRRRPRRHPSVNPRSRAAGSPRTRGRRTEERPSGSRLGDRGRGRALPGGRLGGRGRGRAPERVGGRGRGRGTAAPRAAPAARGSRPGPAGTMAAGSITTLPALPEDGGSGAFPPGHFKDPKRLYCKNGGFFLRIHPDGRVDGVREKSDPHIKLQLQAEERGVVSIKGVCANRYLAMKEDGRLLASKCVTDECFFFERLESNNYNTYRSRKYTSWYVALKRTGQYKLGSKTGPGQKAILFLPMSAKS

Consider `CCOC(=O)C[C@H]1[C@H](OC(=O)c2cc3ccccc3oc2=O)[C@@H](NC(=O)Cc2ccc(OC)cc2)c2cc(OCCCO)ccc2N1C(=O)c1ccccc1`, for which the composite z-score in [1] is -0.0228; in experiment [2], 0.376; in experiment [3], -0.0962; in experiment [4] it was 0.367; in experiment [5], 0.371; in experiment [6] it was 0.382. Moreover, the composite z-score in [8] amounted to 0.248; in [9], 0.318; in [11], 0.0687; in experiment [16], 0.308; in experiment [17] it was 0.0713; in [18] it was 0.388. The composite z-score in experiment [19] stood at 0.804; in experiment [20], 0.189. Further, the z-score is -1.01 in [7]; 0.589 (inactive) in [10]; -3.21 (inactive) in experiment [12]; -0.797 (inactive) in [13]; 4.1 (inactive) in [14]; -0.27 (inactive) in [15].

In the case of `COc1ccc(C(=O)O[C@H]2CC[C@]3(C)C4=C(CCC3C2(C)C)[C@]2(C)CC[C@H]([C@H](C)CCCC(C)C)[C@@]2(C)CC4)cc1` (stereo not given in full), the composite z-score was 0.541 in experiment [1]; 0.607 in [2]; -0.0307 in experiment [3]; 0.206 in experiment [4]; 0.625 in experiment [5]; 0.483 in experiment [6]. The composite z-score is 0.493 in experiment [8]; 0.103 in [9]; 0.314 in [11]; 0.25 in experiment [16]; -0.103 in experiment [17]; 0.344 in experiment [18]. The composite z-score amounted to 0.609 in experiment [19] and 1 in experiment [20]. The z-score in [7] is 1.41; in experiment [10], -0.384 (inactive); in experiment [12], -1.02 (inactive); in experiment [13] it was -1.6 (inactive); in experiment [14] it was 0.131 (inactive); in experiment [15], -0.634 (inactive).

Consider `O=C1C2C=CC(C(O)C3CCCCC3)N(Nc3ccc([N+](=O)[O-])cc3)C2C(=O)N1c1ccccc1` (stereo not given), for which the composite z-score was 3.32 in experiment [1]; 1.21 in experiment [2]; 0.539 in [3]; 0.959 in experiment [4]; -0.647 in experiment [5]; -1.58 in experiment [6]. Moreover, the composite z-score is -0.153 in experiment [8]; 0.823 in experiment [9]; -0.457 in experiment [11]; 0.48 in experiment [16]; -0.213 in [17]; -0.465 in experiment [18]. The results for the composite z-score in [19] and in [20] were -0.199 and -1.09, respectively. In addition, the z-score in [7] was -1.72; in experiment [10] it was 0.618 (inactive); in experiment [12] it was -0.415 (inactive); in experiment [13], -0.998 (inactive); in [14], 0.537 (inactive); in experiment [15], 1.13 (inactive).

On to `COCCOC(=O)N1C(=O)[C@@]2(c3cc(C#CC4(O)CCCCCC4)ccc31)[C@H](c1ccc(O)cc1)N1[C@H](c3ccccc3)[C@H](c3ccccc3)OC(=O)[C@H]1[C@@H]2C(=O)Nc1nc2ccccc2s1`, for which the composite z-score in experiment [1] was determined as 0.84; in experiment [2] it was 1.19; in experiment [3], 0.482; in [4] it was 0.97; in experiment [5], 1.18; in [6], 1.05. For the same molecule, the composite z-score in experiment [8] came out at 0.562; in experiment [9] it was 0.227; in experiment [11], 0.513; in experiment [16], 1.19; in [17], 0.741; in [18], 0.549. Also, the composite z-score in experiment [19] turned out to be 0.821; in experiment [20], 1.35. The z-score in experiment [7] was -1.85; in experiment [10], -0.715 (inactive); in experiment [12], -0.073 (inactive); in experiment [13], 0.505 (inactive); in [14], 1.42 (inactive); in experiment [15], 4.93 (inactive).

On to `CC(=O)NCCCC[C@@H]1NC(=O)[C@@H]2C[C@H](C(=O)NCCCCCCNC(=O)CS)[C@H](c3cccc(OCCO)c3)N2C1=O`, for which the composite z-score in [1] was 1.23; in experiment [2] it was 1.1; in [3], 0.314; in experiment [4] it was -0.917; in experiment [5], 1.24; in experiment [6], 1.59. Moreover, the composite z-score in experiment [8] is 0.574; in experiment [9], 0.379; in experiment [11], 0.611; in experiment [16], -0.088; in experiment [17], -0.179; in experiment [18] it was 0.442. In addition, the results for the composite z-score in [19] and in experiment [20] were 0.669 and 1.63, respectively. The z-score in experiment [7] was 0.488; in experiment [10], -0.242 (inactive); in experiment [12], 0.206 (inactive); in [13], -1.05 (inactive); in experiment [14], 0.135 (inactive); in experiment [15] it was -0.67 (inactive).

Values taken from PubChem BioAssay.
